In PubChem BioAssay AID1159580 (chemical genetic matrix, 2015):
In all, about 5,500 compounds went through this assay and about 2,000 (36%) were called active. About 18% were inconclusive and are not listed. The list shows a part of the results. Unmarked numbers belong to inactive results. Cut-off read from the data, not from the text of the source: active = normalized growth mostly below about 0.91 (no sharp cut-off); inconclusive = no clear call, values can overlap the other calls; inactive = mostly above about 0.92.

Assay: chemical genetic growth profiling, strain panel (AID 1159580);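 note: tested at 20 µM; growth read once vehicle control cultures reached saturation at 30 °C; 1 = growth at the plate median or of vehicle wells; lower values mean less growth of the strain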
Conditions: growth OD
[1] = S. cerevisiae deletion strains, locus YAL013W, strain DEP1, hits give low values
[2] = S. cerevisiae deletion strains, locus YBR229C, strain ROT2, hits give low values
[3] = S. cerevisiae deletion strains, locus YCL061C, strain MRC1, hits give low values
[4] = S. cerevisiae deletion strains, locus YDL101C, strain DUN1, hits give low values
[5] = S. cerevisiae deletion strains, locus YDR150W, strain NUM1, hits give low values
[6] = S. cerevisiae deletion strains, locus YEL061C, strain CIN8, hits give low values
[7] = S. cerevisiae deletion strains, locus YGR078C, strain PAC10, hits give low values
[8] = S. cerevisiae deletion strains, locus YHR030C, strain SLT2, hits give low values
[9] = S. cerevisiae deletion strains, locus YHR087W, strain rtc3, hits give low values
[10] = S. cerevisiae deletion strains, locus YJL187C, strain SWE1, hits give low values
[11] = S. cerevisiae deletion strains, locus YJR043C, strain POL32, hits give low values
[12] = S. cerevisiae deletion strains, locus YJR075W, strain HOC1, hits give low values
[13] = S. cerevisiae deletion strains, locus YKL190W, strain CNB1, hits give low values
[14] = S. cerevisiae deletion strains, locus YLR039C, strain RIC1, hits give low values
[15] = S. cerevisiae deletion strains, locus YLR058C, strain SHM2 (second series), hits give low values
[16] = S. cerevisiae deletion strains, locus YLR085C, strain ARP6, hits give low values
[17] = S. cerevisiae deletion strains, locus YLR262C, strain YPT6, hits give low values
[18] = S. cerevisiae deletion strains, locus YML094W, strain GIM5, hits give low values
[19] = S. cerevisiae deletion strains, locus YMR219W, strain ESC1, hits give low values
[20] = S. cerevisiae deletion strains, locus YMR263W, strain SAP30, hits give low values
[21] = S. cerevisiae deletion strains, locus YMR307W, strain GAS1, hits give low values
[22] = S. cerevisiae deletion strains, locus YNL153C, strain GIM3, hits give low values
[23] = S. cerevisiae deletion strains, locus YNL298W, strain CLA4 (second series), hits give low values
[24] = S. cerevisiae deletion strains, locus YNL322C, strain KRE1, hits give low values
[25] = S. cerevisiae deletion strains, locus YNR030W, strain Alg12, hits give low values
[26] = S. cerevisiae deletion strains, locus YPL055C, strain LGE1, hits give low values
[27] = S. cerevisiae deletion strains, locus YPL241C, strain CIN2, hits give low values
[28] = S. cerevisiae deletion strains, locus YPR135W, strain CTF4, hits give low values
[29] = S. cerevisiae strains, strain wild type, hits give low values
[30] = S. cerevisiae deletion strains, locus YOL006C, strain TOP1, hits give low values
[31] = S. cerevisiae deletion strains, locus YGR229C, strain SMI1, hits give low values

Cc1csc2ccc(Cl)cc12 gave a normalized growth [1] of 0.994, a normalized growth [2] of 0.998 and a normalized growth [3] of 1.01. It also gave a normalized growth [4] of 1.02, a normalized growth [5] of 0.993 and a normalized growth [6] of 1.01. For the same molecule, the normalized growth [7] was 0.998, the normalized growth [8] was 1.07 and the normalized growth [9] was 0.999. For the same molecule, the normalized growth [10] was 1.02, the normalized growth [11] was 1 and the normalized growth [12] was 0.98. It also gave a normalized growth [13] of 1.01, a normalized growth [14] of 1.07 and a normalized growth [15] of 1. It also gave a normalized growth [16] of 1.03, a normalized growth [17] of 1.04 and a normalized growth [18] of 1.01. The normalized growth [19] was 1, the normalized growth [20] was 1.01 and the normalized growth [21] was 1.07. The normalized growth [22] was 1.02, the normalized growth [23] was 1.06 and the normalized growth [24] was 1.01. The normalized growth [25] was 1.03, the normalized growth [26] was 0.996 and the normalized growth [27] was 1.02. The normalized growth [28] was 1 and the normalized growth [29] was 1.01.

Cc1c(Br)sc2ccc(Cl)cc12 showed a normalized growth [1] of 0.987, a normalized growth [2] of 0.936 and a normalized growth [4] of 0.96. For the same molecule, the normalized growth (S. cerevisiae deletion strains, locus YDL134C, strain PPH21, hits give low values) was 0.849 (active), the normalized growth [5] was 1.03 and the normalized growth [6] was 0.909. For the same molecule, the normalized growth [7] was 0.952, the normalized growth [8] was 0.294 (active) and the normalized growth [9] was 0.963. It also gave a normalized growth [11] of 1.05, a normalized growth [12] of 0.955 and a normalized growth [13] of 0.959. For the same molecule, the normalized growth [14] was 0.733 (active), the normalized growth [15] was 0.952 and the normalized growth [16] was 0.708 (active). For the same molecule, the normalized growth [17] was 0.709 (active), the normalized growth [18] was 0.864 (active) and the normalized growth [19] was 0.948. For the same molecule, the normalized growth [20] was 0.99, the normalized growth [22] was 0.98 and the normalized growth [23] was 0.782 (active). The normalized growth [24] was 0.976, the normalized growth [25] was 0.926 and the normalized growth [30] was 0.891. For the same molecule, the normalized growth [26] was 1.04, the normalized growth [27] was 0.939 and the normalized growth [28] was 0.953.

NC(N)=[N+]1CCc2ccccc2C1 gave a normalized growth (S. cerevisiae deletion strains, locus YAL040C, strain CLN3, hits give low values) of 0.966, a normalized growth (S. cerevisiae deletion strains, locus YCL061C, strain MRC1 (second series), hits give low values) of 0.989 and a normalized growth [5] of 1. It also gave a normalized growth (S. cerevisiae deletion strains, locus YDR363W, strain ESC2, hits give low values) of 0.904, a normalized growth (S. cerevisiae deletion strains, locus YER002W, strain NOP16, hits give low values) of 0.982 and a normalized growth [31] of 0.962. For the same molecule, the normalized growth [20] was 0.988, the normalized growth [21] was 1 and the normalized growth (S. cerevisiae deletion strains, locus YNL128W, strain TEP1, hits give low values) was 0.992. The normalized growth [22] was 1, the normalized growth (S. cerevisiae deletion strains, locus YNL175C, strain NOP13, hits give low values) was 0.991 and the normalized growth (S. cerevisiae deletion strains, locus YNL197C, strain WHI3, hits give low values) was 0.984. The normalized growth (S. cerevisiae deletion strains, locus YNL224C, strain SQS1, hits give low values) was 1.01, the normalized growth [24] was 0.972 and the normalized growth (S. cerevisiae deletion strains, locus YOR083W, strain WHI5 (second series), hits give low values) was 0.969. The normalized growth [26] was 0.944.

For COc1cc(OC)nc(N)n1, the normalized growth [1] was 1.02, the normalized growth [2] was 0.958 and the normalized growth [3] was 1.03. It also gave a normalized growth [4] of 1.04, a normalized growth [5] of 1.03 and a normalized growth [6] of 1. It also gave a normalized growth [7] of 1.03, a normalized growth [31] of 0.979 and a normalized growth [8] of 1.06. It also gave a normalized growth [9] of 0.974, a normalized growth [10] of 1.02 and a normalized growth [11] of 1.06. It also gave a normalized growth [12] of 1.01, a normalized growth [13] of 0.992 and a normalized growth [14] of 0.946. For the same molecule, the normalized growth [15] was 0.991, the normalized growth [16] was 0.949 and the normalized growth [17] was 0.96. It also gave a normalized growth [18] of 0.986, a normalized growth [19] of 0.98 and a normalized growth [20] of 1.02. The normalized growth [22] was 1.02, the normalized growth [23] was 0.99 and the normalized growth [24] was 0.988. It also gave a normalized growth [25] of 0.999, a normalized growth [30] of 1.01 and a normalized growth [26] of 1.02. The normalized growth [27] was 1.02, the normalized growth [28] was 1.06 and the normalized growth [29] was 0.985.

For O=C1ON=C(CSc2ccccc2)/C1=C/c1ccc(Cl)cc1, the normalized growth [1] was 0.0593 (active), the normalized growth [2] was 0.0605 (active) and the normalized growth [4] was 0.0787 (active). The normalized growth [5] was 0.0599 (active), the normalized growth [6] was 0.215 (active) and the normalized growth [7] was 0.0528 (active). The normalized growth [31] was 0.522 (active), the normalized growth [8] was 0.0755 (active) and the normalized growth [9] was 0.0592 (active). The normalized growth [11] was 0.0516 (active), the normalized growth [12] was 0.0832 (active) and the normalized growth [13] was 0.201 (active). The normalized growth [14] was 0.283 (active), the normalized growth [15] was 0.0598 (active) and the normalized growth [16] was 0.0742 (active). The normalized growth [17] was 0.324 (active), the normalized growth [18] was 0.343 (active) and the normalized growth [19] was 0.0677 (active). The normalized growth [20] was 0.0516 (active), the normalized growth [22] was 0.0589 (active) and the normalized growth [23] was 0.155 (active). For the same molecule, the normalized growth [24] was 0.0609 (active), the normalized growth [25] was 0.101 (active) and the normalized growth [26] was 0.0724 (active). For the same molecule, the normalized growth [27] was 0.0913 (active), the normalized growth [28] was 0.161 (active) and the normalized growth [29] was 0.337 (active).
